Consider 40 compounds from PubChem BioAssay AID2490 (National Center for Advancing Translational Sciences (NCATS), 2010).

Calls of active or inactive are those of the source. Calls follow the shape of the full dose curve.

Chain of Thyroid hormone receptor beta (Homo sapiens) (P10828 whole entry, looked up, the tested form may be a part): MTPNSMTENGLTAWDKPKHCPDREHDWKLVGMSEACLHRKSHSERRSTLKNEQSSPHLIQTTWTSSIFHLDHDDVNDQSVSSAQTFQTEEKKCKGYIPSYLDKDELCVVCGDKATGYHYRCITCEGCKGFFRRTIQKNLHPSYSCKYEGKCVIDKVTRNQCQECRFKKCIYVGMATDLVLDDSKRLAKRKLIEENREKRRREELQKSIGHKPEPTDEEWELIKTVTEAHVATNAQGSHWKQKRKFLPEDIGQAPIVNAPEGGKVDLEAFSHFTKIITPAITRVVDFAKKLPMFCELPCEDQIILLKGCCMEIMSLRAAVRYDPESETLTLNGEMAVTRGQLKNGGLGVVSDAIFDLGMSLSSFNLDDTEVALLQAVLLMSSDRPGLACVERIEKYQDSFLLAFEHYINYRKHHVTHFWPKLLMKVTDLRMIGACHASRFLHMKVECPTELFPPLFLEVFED

The experiment has as its target Thyroid hormone receptor beta (Homo sapiens) (UniProt P10828). Briefly: Secondary Confirmation Assay for Inhibitors of the Interaction of Thyroid Hormone Receptor and Steroid Receptor Coregulator 2, Texas Red Fluoroprobe. The settings on record: TRb LBD / Texas Red SRC2 peptide fluorescence polarization. An excerpt: NIH Molecular Libraries Probe Production Network [MLPCN] NIH Chemical Genomics Center [NCGC] MLPCN Grant: DK058080 Assay Provider: R. Kip Guy, St. Jude Children's Research Hospital NCGC Assay Overview: Thyroid receptor (TR) regulates many homeostatic processes including basal metabolism, cardiovascular function, body weight, and lipid trafficking. TR modulators are potential therapeutics for obesity and hyperlipidemias but current thyroid analogs have undesirable side effects, particularly cardiac stimulation. To identify inhibitors that specifically prevent the interaction of TR with the steroid receptor coregulator 2 (SRC2), a fluorescence polarization assay was screened (Arnold et al., 2006). This assay detects the interaction of the ligand-binding domain of human TRb with a Texas Red labeled SRC2 peptide, corresponding to a 20 amino acid region of the nuclear receptor interaction domain. Small molecule inhibitors that block the interaction of TR and SRC2 are detected by a decrease in fluorescence polarization.
NCGC Assay Protocol Summary: Twenty uL/well 0.6 uM TRb and 20 nM Texas Red labeled SRC2-2 in protein buffer (20mM Tris hydrochloride, pH 7.4, 100mM NaCl, 10% glycerol, 1mM EDTA, 0.01% NP-40, 1mM DTT, 1uM T3 and 4% DMSO) was dispensed into black solid 384-well plates (Costar 3710) using a Biomek FX (Beckman Coulter) liquid handling system. Following transfer of 260 nL compound (ranging from 7 nM to 130 uM), the plates were incubated 3 hr at ambient temperature. The plates were read by an Envision (Perkin Elmer) to detect fluorescence polarization of SRC2 Texas Red (555 nm excitation and 632 nm emission). Arnold, L. A.; Estebanez-Perpina, E.; Togashi, M.; Shelat, A.; Ocasio, C. A.; McReynolds, A. C.; Nguyen, P.; Baxter, J. D.; Fletterick, R. J.; Webb, P.; Guy, R. K. A high-throughput screening method to identify small molecule inhibitors of thyroid hormone receptor coactivator binding. Sci STKE 2006, p 13.
Regarding `O=C(COC(=O)c1cc([N+](=O)[O-])ccc1Cl)NC1C2CC3CC(C2)CC1C3` (stereo not given), the call was inactive.
For the compound `CS(=O)(=O)c1ccc(C(=O)OCC(=O)N2CC(=O)Nc3ccccc32)cc1[N+](=O)[O-]`, the Potency is 3.8 µM (active).
For `CC(=O)Nc1cccc(C(=O)OCC(=O)NC(=O)C2CCCCC2)c1`, the compound was called inactive.
Regarding `CS(=O)(=O)c1ccc(C(=O)OCC(=O)N2CCc3ccccc32)cc1[N+](=O)[O-]`, the Potency is 51.8 µM (active).
On to `O=C(COC(=O)c1ccc2ncsc2c1)NC(=O)C1CCCCC1`, for which the call was inactive.
Take `CC(=O)c1cccc(NC(=O)C(C)OC(=O)c2ccc(S(C)(=O)=O)c([N+](=O)[O-])c2)c1` (stereo not given): the Potency is 50.9 µM (active).
As for `CS(=O)(=O)c1ccc(C(=O)OCC(=O)N2CCCCC2)cc1[N+](=O)[O-]`, the Potency is 20.5 µM (active).
As to `CCc1nc(-c2ccc(S(C)(=O)=O)c([N+](=O)[O-])c2)sc1C(=O)NC1C2CC3CC(C2)CC1C3` (stereo not given), the Potency is 3 µM (active).
Still for that read-out and setting: the figure for `Cn1cccc1C(=O)NC(=O)COC(=O)c1ccc(S(C)(=O)=O)c([N+](=O)[O-])c1` is 38.4 µM (active); for `CC(OC(=O)c1ccc(S(C)(=O)=O)c([N+](=O)[O-])c1)C(=O)NC1C2CC3CC(C2)CC1C3` (stereo not given) it is 1.4 µM (active); for `CCN(CC)C(=O)COC(=O)c1ccc(S(C)(=O)=O)c([N+](=O)[O-])c1` it is 41.3 µM (active).
Still for that read-out and setting: the value for `CS(=O)(=O)c1ccc(C(=O)OCC(=O)NC2C3CC4CC(C3)CC2C4)cc1[N+](=O)[O-]` (stereo not given) was 1.6 µM (active); that for `CC(C)CN1CCN(C(=O)COC(=O)c2ccc(S(C)(=O)=O)c([N+](=O)[O-])c2)CC1` was 42.4 µM (active).
Still for that read-out and setting: the figure for `Cc1ccc(-c2csc(-c3ccc(S(C)(=O)=O)c([N+](=O)[O-])c3)n2)cc1` is 36.8 µM (active); for `CC1CCN(C(=O)C(C)OC(=O)c2ccc(S(C)(=O)=O)c([N+](=O)[O-])c2)CC1` (stereo not given) it is 6.4 µM (active).
Turning to `C[S+](=O)([O-])c1ccc(C(=O)OCC(=O)N2CCNC(=O)C2)cc1[N+](=O)[O-]`, the call was inactive.
For `Cc1nc(-c2ccc(S(C)(=O)=O)c([N+](=O)[O-])c2)sc1C(=O)NC1C2CC3CC(C2)CC1C3` (stereo not given), the Potency was 4 µM (active).
The same measure, in the same setting: the value for `CC1CCN(C(=O)COC(=O)c2ccc(S(C)(=O)=O)c([N+](=O)[O-])c2)CC1` was 9.8 µM (active).
Take `Cc1cc(C(=O)OCC(=O)NC(=O)C2CCCCC2)ccc1[N+](=O)[O-]`: the call was inactive.
Regarding `O=C(COC(=O)c1ccc(F)c([N+](=O)[O-])c1)NC1C2CC3CC(C2)CC1C3` (stereo not given), the Potency is 14.3 µM (active).
Regarding `Cc1ccccc1NC(=O)COC(=O)c1ccc(S(C)(=O)=O)c([N+](=O)[O-])c1`, the compound was classed as inactive.
Regarding `CS(=O)(=O)c1ccc(C(=O)OCC(=O)N2CCN(c3ccccc3)CC2)cc1[N+](=O)[O-]`, the Potency is 24.7 µM (active).
`CS(=O)(=O)c1ccc(C(=O)OCC(=O)N2CCC(c3ccccc3)CC2)cc1[N+](=O)[O-]`: the Potency was 6.2 µM (active).
Same read-out and setting: the figure for `CS(=O)(=O)c1ccc(C(=O)OCC(=O)N2CCN(C3CCCCC3)CC2)cc1[N+](=O)[O-]` is 16.1 µM (active).
Turning to `CN1CCN(C(=O)COC(=O)c2ccc(S(C)(=O)=O)c([N+](=O)[O-])c2)CC1`, the compound was classed as inactive.
On to `CN(C(=O)COC(=O)c1ccc(S(C)(=O)=O)c([N+](=O)[O-])c1)c1ccccc1`, for which the Potency was 1.6 µM (active).
Still for that read-out and setting: the value for `CC1CCCCN1C(=O)COC(=O)c1ccc(S(C)(=O)=O)c([N+](=O)[O-])c1` (stereo not given) was 11.5 µM (active).
As to `CS(=O)(=O)c1ccc(C(=O)OCC(=O)N2CCOCC2)cc1[N+](=O)[O-]`, the compound was classed as inactive.
`CS(=O)(=O)c1ccc(C(=O)OCC(=O)Nc2ccc(OC(F)(F)F)cc2)cc1[N+](=O)[O-]`: the outcome was inactive.
In the case of `C#CC1(NC(=O)COC(=O)c2ccc(S(C)(=O)=O)c([N+](=O)[O-])c2)CCCCC1`, the Potency was 9.2 µM (active).
`CS(=O)(=O)c1ccc(C(=O)OCC(=O)N2CCC(Cc3ccccc3)CC2)cc1[N+](=O)[O-]`: the Potency is 8.2 µM (active).
Consider `O=C(COC(=O)c1cccc([N+](=O)[O-])c1Cl)NC1C2CC3CC(C2)CC1C3` (stereo not given), for which the compound was called inactive.
For `CS(=O)(=O)c1ccc(C(=O)OCC(=O)N2CCN(Cc3ccccc3)CC2)cc1[N+](=O)[O-]`, the Potency is 15.3 µM (active).
`CS(=O)(=O)c1ccc(C(=O)OCC(=O)NC(=O)C2CCCCC2)cc1[N+](=O)[O-]`: the Potency was 1.4 µM (active).
The same measure, in the same setting: the figure for `CC1(C)C2CCC1(C)C(NC(=O)COC(=O)c1ccc(S(C)(=O)=O)c([N+](=O)[O-])c1)C2` (stereo not given) is 4.3 µM (active); for `CS(=O)(=O)c1ccc(-c2nc(C(=O)NC3C4CC5CC(C4)CC3C5)cs2)cc1[N+](=O)[O-]` (stereo not given) it is 10.1 µM (active).
Turning to `CCN1CCN(C(=O)COC(=O)c2ccc(S(C)(=O)=O)c([N+](=O)[O-])c2)C(C)C1` (stereo not given), the compound was classed as inactive.
As to `CS(=O)(=O)c1ccc(C(=O)OCC(=O)N2CCN(CCC3CCCCC3)CC2)cc1[N+](=O)[O-]`, the Potency is 7.6 µM (active).
On the same count and under the same terms, the figure for `CC(OC(=O)c1ccc(S(C)(=O)=O)c([N+](=O)[O-])c1)C(=O)NC12CC3CC(CC(C3)C1)C2` (stereo not given) is 2.1 µM (active); for `COc1cccc(CNC(=O)COC(=O)c2ccc(S(C)(=O)=O)c([N+](=O)[O-])c2)c1` it is 64.6 µM (active).
